Source: PubChem BioAssay (Tox21)
Inconclusive results are not listed. Where a call stands in place of a potency, no number is given. Activity calls are given as the source filed them. Unless noted, the call rests on the fitted dose curve; in most records, active means well fitted curve in the direction sought with a large enough effect in the repeat runs; inconclusive means weak or mixed curves; inactive means no such curve, though single readings can be large; an effect the other way counts as inactive or inconclusive.

Test: qHTS assay for small molecule disruptors of the mitochondrial membrane potential - cell viability (AID 720634; calls by dose curve;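 further: human HepG2 liver cancer cells; nearly all actives have a fitted effect of over 20% in size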)
Settings: HepG2 viability, ATP luminescence (CellTiter-Glo), 1 h; series mostly up to 83.2 µM
Outline: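 Same-well counter-screen: following the MMP dye addition, CellTiter-Glo was added to 1 hr compound-treated HepG2 cells and luminescence read after 30 min at room temperature.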

Row | SMILES | Potency
1 | C[N+](C)(C)CCCCCC[N+](C)(C)C | inactive
2 | NS(=O)(=O)c1cc2c(cc1Cl)NC(C1CC3C=CC1C3)NS2(=O)=O (centres undefined) | inactive
3 | OCCOc1ccc(OCCO)cc1 | inactive
4 | COC(C)(C)CCCC(C)CC=O (centres undefined) | inactive
5 | CCOC(=O)CCC(C)=O | inactive
6 | NC(=O)COCCN1CCN(C(c2ccccc2)c2ccc(Cl)cc2)CC1 (centres undefined) | inactive
7 | C=CCCCCCCCCC=O | inactive
8 | NS(=O)(=O)c1ccc(C(=O)O)cc1 | inactive
9 | CC[N+](C)(C)c1cccc(O)c1 | inactive
10 | O=C(O)CCCc1ccccc1 | inactive
11 | CC(=O)c1ccccc1O | inactive
12 | Cc1cccn2c(=O)c(-c3nnn[nH]3)cnc12 | inactive
13 | c1ccc([C@H]2CN3CCSC3=N2)cc1 | inactive
14 | CC(C[N+](C)(C)C)OC(N)=O (centres undefined) | inactive
15 | CCCCCCCCS(=O)(=O)Cl | inactive
16 | O=[N+]([O-])c1ccc(F)cc1F | inactive
17 | CC(=O)OCC(=O)[C@@]1(O)CCC2C3CCC4=CC(=O)CC[C@]4(C)C3[C@@H](O)C[C@@]21C (some centres undefined) | inactive
18 | COC(=O)c1c(Cl)c(Cl)c(C(=O)OC)c(Cl)c1Cl | inactive
19 | O=C1CCCC(=O)C1 | inactive
20 | CCOC(=O)c1ccc(C)cc1 | inactive

Row | SMILES | Potency
21 | O=C(CCCN1CCN(c2ccccn2)CC1)c1ccc(F)cc1 | inactive
22 | CC1(C)C(O)C(C)(C)C1O (centres undefined) | inactive
23 | CC/C=C\CC/C=C/C(OCC)OCC | inactive
24 | COc1c(N2C[C@@H]3CCCN[C@@H]3C2)c(F)cc2c(=O)c(C(=O)O)cn(C3CC3)c12 | inactive
25 | COC(=O)[C@@H](N)Cc1ccc(O)c(O)c1 | inactive
26 | CCN1CCC[C@H]1CNC(=O)c1c(O)c(Cl)cc(Cl)c1OC | inactive
27 | OC(CCN1CCCCC1)(c1ccccc1)C1CC2C=CC1C2 (centres undefined) | inactive
28 | C1CN(CCOCCN2CCOCC2)CCO1 | inactive
29 | COc1nc(N)nc2c1ncn2[C@@H]1O[C@H](CO)[C@@H](O)[C@@H]1O | inactive
30 | C=C[Si](OC(=C)C)(OC(=C)C)OC(=C)C | inactive
31 | CCOC(C)(C)C | inactive
32 | C=CCS(=O)(=O)O | inactive
33 | CC(C)CNCC(C)C | inactive
34 | Oc1ccc(C2CNCCc3c2cc(O)c(O)c3Cl)cc1 (centres undefined) | inactive
35 | O=C(O)COc1nn(Cc2ccccc2)c2ccccc12 | inactive
36 | CC(C)NCC(O)c1ccc(NS(C)(=O)=O)cc1 (centres undefined) | inactive
37 | CO[Si](CCCOCC1CO1)(OC)OC (centres undefined) | inactive
38 | CCSC(=O)N(CC(C)C)CC(C)C | inactive
39 | NC(=O)c1ccc([N+](=O)[O-])cc1 | inactive
40 | CCCN1CCCC[C@H]1C(=O)Nc1c(C)cccc1C | inactive

Test: qHTS assay for small molecule disruptors of the mitochondrial membrane potential (AID 720635); further: potency means the concentration at half of the fitted maximal effect
Settings: HepG2 mitochondrial membrane potential, Mito-MPS dye ratio; series mostly up to 83.2 µM
Outline: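 Mitochondrial membrane potential tracked with Mito-MPS dye, red aggregates (ex 540/em 590 nm) against green monomers (ex 490/em 535 nm). Compound treatment 1 hr at 37C, dye 30 min in HepG2.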

Row | SMILES | Potency
41 | OCCOc1ccc(OCCO)cc1 | 1560 nM (active)
42 | NS(=O)(=O)c1ccc(C(=O)O)cc1 | inactive
43 | O=C(O)CCCc1ccccc1 | inactive
44 | CC(C[N+](C)(C)C)OC(N)=O (centres undefined) | inactive
45 | CCCCCCCCS(=O)(=O)Cl | inactive
46 | O=[N+]([O-])c1ccc(F)cc1F | inactive
47 | CC(=O)OCC(=O)[C@@]1(O)CCC2C3CCC4=CC(=O)CC[C@]4(C)C3[C@@H](O)C[C@@]21C (some centres undefined) | inactive
48 | COC(=O)c1c(Cl)c(Cl)c(C(=O)OC)c(Cl)c1Cl | inactive
49 | O=C1CCCC(=O)C1 | inactive
50 | CCOC(=O)c1ccc(C)cc1 | inactive
51 | O=C(CCCN1CCN(c2ccccn2)CC1)c1ccc(F)cc1 | inactive
52 | COC(=O)[C@@H](N)Cc1ccc(O)c(O)c1 | inactive
53 | C=CCS(=O)(=O)O | inactive
54 | CC(C)CNCC(C)C | inactive
55 | Oc1ccc(C2CNCCc3c2cc(O)c(O)c3Cl)cc1 (centres undefined) | inactive
56 | O=C(O)COc1nn(Cc2ccccc2)c2ccccc12 | inactive
57 | CC(C)NCC(O)c1ccc(NS(C)(=O)=O)cc1 (centres undefined) | inactive
58 | CO[Si](CCCOCC1CO1)(OC)OC (centres undefined) | inactive
59 | CCSC(=O)N(CC(C)C)CC(C)C | inactive

Test: qHTS assay to test for compound auto fluorescence at 590 nm (red) in HepG2 cells (AID 720674)
Settings: HepG2 autofluorescence, red 540/590 nm, 1 h; series mostly up to 46 µM
Outline: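 We screened compounds on adherent HepG2 cells, incubating them for an hour at 37 C in 5% CO2 before reading emission at 590 nm under 540 nm excitation; values reflect equivalence to Rose Bengal sodium fluorescence.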

Row | SMILES | outcome
60 | C[N+](C)(C)CCCCCC[N+](C)(C)C | inactive
61 | NS(=O)(=O)c1cc2c(cc1Cl)NC(C1CC3C=CC1C3)NS2(=O)=O (centres undefined) | inactive
62 | OCCOc1ccc(OCCO)cc1 | inactive
63 | COC(C)(C)CCCC(C)CC=O (centres undefined) | inactive
64 | CCOC(=O)CCC(C)=O | inactive
65 | NC(=O)COCCN1CCN(C(c2ccccc2)c2ccc(Cl)cc2)CC1 (centres undefined) | inactive
66 | C=CCCCCCCCCC=O | inactive
67 | CC[N+](C)(C)c1cccc(O)c1 | inactive
68 | O=C(O)CCCc1ccccc1 | inactive
69 | CC(=O)c1ccccc1O | inactive
70 | Cc1cccn2c(=O)c(-c3nnn[nH]3)cnc12 | inactive
71 | c1ccc([C@H]2CN3CCSC3=N2)cc1 | inactive
72 | CC(C[N+](C)(C)C)OC(N)=O (centres undefined) | inactive
73 | O=[N+]([O-])c1ccc(F)cc1F | inactive
74 | O=C1CCCC(=O)C1 | inactive
75 | CCOC(=O)c1ccc(C)cc1 | inactive
76 | O=C(CCCN1CCN(c2ccccn2)CC1)c1ccc(F)cc1 | inactive
77 | CC1(C)C(O)C(C)(C)C1O (centres undefined) | inactive
78 | CC/C=C\CC/C=C/C(OCC)OCC | inactive
79 | COc1c(N2C[C@@H]3CCCN[C@@H]3C2)c(F)cc2c(=O)c(C(=O)O)cn(C3CC3)c12 | inactive
80 | CCN1CCC[C@H]1CNC(=O)c1c(O)c(Cl)cc(Cl)c1OC | inactive
81 | OC(CCN1CCCCC1)(c1ccccc1)C1CC2C=CC1C2 (centres undefined) | inactive
82 | C1CN(CCOCCN2CCOCC2)CCO1 | inactive
83 | COc1nc(N)nc2c1ncn2[C@@H]1O[C@H](CO)[C@@H](O)[C@@H]1O | inactive
84 | C=C[Si](OC(=C)C)(OC(=C)C)OC(=C)C | inactive
85 | CCOC(C)(C)C | inactive
86 | O=C(O)COc1nn(Cc2ccccc2)c2ccccc12 | inactive
87 | CC(C)NCC(O)c1ccc(NS(C)(=O)=O)cc1 (centres undefined) | inactive
88 | NC(=O)c1ccc([N+](=O)[O-])cc1 | inactive
89 | CCCN1CCCC[C@H]1C(=O)Nc1c(C)cccc1C | inactive
